Source: the supplement of paper PMC13380429

Tested on: Vero E6 infected with SARS-CoV-2
Assay: inhibition of SARS-CoV-2 cytopathic effect; higher = more antiviral protection, active = above 15
Details: 48 h

Measured: inhibition of SARS-CoV-2 cytopathic effect

C[C@H](Nc1ncnc2nc[nH]c12)c1cc2cccc(Cl)c2c(=O)n1-c1ccccc1 [duvelisib]
inactive: 1 nM -1.06% | 8.33 nM -0.83% | 100 nM -1.82% | 833.33 nM 0.25% | 10000 nM -3.79%

Cn1cc(C2=C(c3cn(CCCSC(=N)N)c4ccccc34)C(=O)NC2=O)c2ccccc21 [bisindolylmaleimide-IX]
inactive: 1 nM -1.28% | 8.33 nM -0.79% | 100 nM -3.04% | 833.33 nM 1% | 10000 nM -1.54%

Cc1cc(NS(=O)(=O)c2ccc(N)cc2)no1 [sulfamethoxazole]
inactive: 1 nM 2.98% | 8.33 nM 0.81% | 100 nM 0.9% | 833.33 nM 0.68% | 10000 nM 0.81%

Cc1ccc(NC(=O)c2ccc(CN3CCN(C)CC3)cc2)cc1Nc1nc(-c2cccnc2)cs1 [masitinib]
active: 10000 nM 44.8%
inactive: 1 nM 1.41% | 8.33 nM 0.48% | 100 nM 1.05% | 833.33 nM 1.93%

CCc1ccc2c(-c3cccc(Cl)c3)nc(=O)n(CC)c2n1
inactive: 1 nM -1.8% | 8.33 nM 0.23% | 100 nM 1.37% | 833.33 nM -1.65% | 10000 nM 0.57%

COc1cc(C#N)ccc1S(=O)(=O)Nc1ccc2c(c1)cc(C)c(=O)n2C
inactive: 1 nM -2.94% | 8.33 nM 1.53% | 100 nM 0.3% | 833.33 nM -4.02% | 10000 nM -0.1%

Nc1cc(-c2ccncc2)c[nH]c1=O [amrinone]
inactive: 1 nM 3.03% | 8.33 nM 3.76% | 100 nM -3.46% | 833.33 nM -6.26% | 10000 nM 1.36%

Cc1ccc(Cl)c(OC[C@H](O)CNC(C)C)c1 [1-(2-chloro-5-methylphenoxy)-3-(isopropylamino)-2-propanol]
inactive: 1 nM 0.19% | 8.33 nM -0.3% | 100 nM -0.68% | 833.33 nM 0.3% | 10000 nM -2.47%

CC(C)CN(C[C@@H](OP(=O)(O)O)[C@H](Cc1ccccc1)NC(=O)O[C@H]1CCOC1)S(=O)(=O)c1ccc(N)cc1 [fosamprenavir]
inactive: 1 nM -0.69% | 8.33 nM 0.83% | 100 nM 0.76% | 833.33 nM -0.52% | 10000 nM -2.55%

CCCCCCCCCCCCCCCc1cccc(OCC(=O)NCCO)c1
inactive: 1 nM -0.98% | 8.33 nM -2.66% | 100 nM -0.69% | 833.33 nM 1.46% | 10000 nM -1.78%

NC1CCN(c2nc3c(cc2F)c(=O)c(C(=O)O)cn3-c2ccc(F)cc2F)C1 (stereo not given) [tosufloxacin]
inactive: 1 nM -2.93% | 8.33 nM 0.34% | 100 nM -3.49% | 833.33 nM -3.32% | 10000 nM -0.08%

O=C(COc1ccc(Cl)cc1)N[C@H]1CC[C@H](NC(=O)COc2ccc(Cl)cc2)CC1
active: 10000 nM 15.7%
inactive: 1 nM -0.57% | 8.33 nM -0.23% | 100 nM 3.35% | 833.33 nM 6.09%

CC(=O)N1N=C(c2ccc(N)cc2)c2cc3c(cc2C[C@H]1C)OCO3 [talampanel]
inactive: 1 nM -0.4% | 8.33 nM 0.84% | 100 nM 0.91% | 833.33 nM 1.19% | 10000 nM 1.16%

Cc1ccc(NCCCc2ccccc2)c(N)c1 [NFKB-activation-inhibitor-II]
inactive: 1 nM -0.97% | 8.33 nM -0.96% | 100 nM -1.32% | 833.33 nM -1.12% | 10000 nM 2.24%

COc1ccc(-c2csc(NC(=O)[C@H]3CCCCN3S(=O)(=O)c3ccc(C)cc3)n2)cc1
inactive: 1 nM 0.8% | 8.33 nM 2.33% | 100 nM 1.23% | 833.33 nM 2.63% | 10000 nM 1.27%

COc1cc2c(cc1OC)CN(CCc1ccc(NC(=O)c3cc(OC)c(OC)cc3NC(=O)c3cnc4ccccc4c3)cc1)CC2 [tariquidar]
inactive: 1 nM 1.54% | 8.33 nM -1.28% | 100 nM 2.75% | 833.33 nM 1.99% | 10000 nM -0.52%

CC1OC2(CS1)CN1CCC2CC1 (stereo not given) [cevimeline]
inactive: 1 nM -0.26% | 8.33 nM -0.65% | 100 nM -1.15% | 833.33 nM -0.01% | 10000 nM -1.57%

CC(C)(CO)CCCCCCC(C)(C)CO [gemcadiol]
inactive: 1 nM -2.86% | 8.33 nM -2.01% | 100 nM -1.65% | 833.33 nM -2.84% | 10000 nM -2.43%
